esBAF inh: SWI/SNF esBAF complex inhibition. mouse ES cells, Bmi1-luciferase knock-in reporter, 24 h; 100% = twice the neutral-well signal. reporter increase, % at 12.5 µM. hit rate 2% among 350,000; in the data active = activation above about 40%; inconclusive = no clear call, values can overlap the other calls;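 note: 0% = median of the plate's neutral control wells and 100% = double that signal; a rise in the Bmi1 reporter signal indicates esBAF inhibition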
MITF TRPM1 HTS: increases MITF-driven TRPM1 promoter luciferase signal; SK-MEL-5 TRPM1-promoter luciferase, 24 h; % of positive control, neutral wells = 0; activation, % at 12.5 µM; hit rate 0.75% among 300,000; AID 588334;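 active = mean activation of at least 80% with every replicate also reaching 80%; inconclusive = mean reaches 80% but some replicate falls short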;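 note: 0% = neutral control wells and 100% = parthenolide positive control wells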
N-glyco inh: N-linked glycosylation inhibition; hit rate 0.23% among 360,000; reporter increase, % at 12.5 µM; D54 ERlucT glycosylation luciferase reporter, 24 h; percent of 100 nM tunicamycin response;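 active = mean luciferase reporter signal, scaled so untreated is 0 and the glycosylation-blocking control 100, at or above a set limit in every replicate; inconclusive = mean reaches the limit but not every replicate does; inactive = mean below the limit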;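 note: luciferase carries N-glycosylation sites so blocking glycosylation raises the light; 0% = median of neutral control wells and 100% = median of 100 nM tunicamycin wells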
Vif imaging: HIV Vif inhibition; HEK293T cells, Vif self-association by quenched fluorescence, imaging, 24 h; inhibition, % at 7.49 µM; hit rate 0.35% among 340,000; in the data active = inhibition above about 50%, passing the limit was not always enough; inconclusive = no clear call, values can overlap the other calls; inactive = below about 31%
Wnt bcat act: activators of Wnt/beta-catenin signaling. Wnt/beta-catenin reporter cell assay, activator, plate reader. activation, % at 9.35 µM. hit rate 1.2% among 300,000. AID 743398; in the data active = activation above about 30%, passing the limit was not always enough; inconclusive = no clear call, values can overlap the other calls;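 note: 0% = neutral control wells and 100% = positive control wells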
PvdQ acylase: blocks Pseudomonas aeruginosa PvdQ acylase activity. purified PvdQ acylase, fluorescence plate reader. inhibition, % at 10 µM. hit rate 0.063% among 340,000; in the data active = inhibition above about 30%, passing the limit was not always enough; inconclusive = no clear call, values can overlap the other calls;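 note: 0% = vehicle neutral wells and 100% = reference inhibitor wells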
Active calls of the source: *. Compounds with a hit are over-represented: about 2.9% of the library has one in this group of screens.

What do the screens show for `C[C@@H]1CN([C@@H](C)CO)C(=O)c2cc(NS(=O)(=O)c3ccc(Cl)cc3)ccc2O[C@@H]1CN(C)Cc1ccccc1`?
esBAF inh: 5

What do the screens show for `COc1ccc(CNC(=O)Nc2ccccc2)cc1`?
esBAF inh: 29; MITF TRPM1 HTS: 60; N-glyco inh: -1; Wnt bcat act: 29; PvdQ acylase: 9

What do the screens show for `COCC(=O)Nc1ccccc1C(=O)Nc1ccc(OC)cc1`?
esBAF inh: 26; MITF TRPM1 HTS: 48; N-glyco inh: 0; Vif imaging: -11; Wnt bcat act: 36*; PvdQ acylase: 1

How did CCOc1ccc(S(=O)(=O)Nc2ccc(C(=O)NNC(=O)c3ccncc3)cc2)cc1 do in these assays?
MITF TRPM1 HTS: 0; N-glyco inh: 1; Vif imaging: -7; Wnt bcat act: 1; PvdQ acylase: -6

How did CCN(Cc1cnn(C)c1)C(=O)c1cc(COc2ccc3c(c2)CCCC3)on1 do in these assays?
esBAF inh: 46*; MITF TRPM1 HTS: 55; N-glyco inh: -3; Vif imaging: -24; Wnt bcat act: 12; PvdQ acylase: -3

What do the screens show for `O=C(Nc1ccc(C(=O)N2CCCCC2)cc1)Nc1cccc(Cl)c1`?
esBAF inh: 86*; MITF TRPM1 HTS: 106*; N-glyco inh: -4; Vif imaging: -2; Wnt bcat act: 17; PvdQ acylase: -13

What do the screens show for `Cc1ccc(NC(=O)Nc2ccccc2)cc1[N+](=O)[O-]`?
MITF TRPM1 HTS: 28; N-glyco inh: -2; Vif imaging: -2; PvdQ acylase: -15

What do the screens show for `CN(C)C(=O)[C@@H]1[C@@H](CO)[C@@H]2Cn3c(ccc(C4=CCCC4)c3=O)[C@H]1N2S(=O)(=O)c1cn(C)cn1`?
esBAF inh: -4

What do the screens show for `COC(=O)c1c(C)[nH]c(C(=O)CSc2nnnn2-c2ccccc2)c1C`?
esBAF inh: 48*; MITF TRPM1 HTS: -2; N-glyco inh: -2; Vif imaging: 1; Wnt bcat act: -3; PvdQ acylase: -9

Results for Cc1ccc(C(=O)NC(=C(Cl)Cl)S(=O)(=O)c2ccccc2)cc1 ?
MITF TRPM1 HTS: 14; N-glyco inh: inconclusive; Vif imaging: 0; Wnt bcat act: 9; PvdQ acylase: -4

Results for Cc1cc(/C=C(\C#N)C(=O)NC2CC2)c(C)[nH]1 ?
MITF TRPM1 HTS: 94*; N-glyco inh: 2; Vif imaging: -1; Wnt bcat act: inconclusive; PvdQ acylase: -8

How did CON(C)C(=O)/C=C/c1ccc([B-](F)(F)F)cc1 do in these assays?
esBAF inh: 47*; MITF TRPM1 HTS: 21; N-glyco inh: 1; Vif imaging: -3; Wnt bcat act: 7; PvdQ acylase: -9

How did COc1cc(/C=N/O)ccc1OCc1ccccc1Cl do in these assays?
esBAF inh: 40; MITF TRPM1 HTS: 96*; N-glyco inh: -9; Vif imaging: -9; Wnt bcat act: 15; PvdQ acylase: -7

How did O=C(/C=C/c1ccc(Br)o1)Nc1nccs1 do in these assays?
MITF TRPM1 HTS: 52; N-glyco inh: 1; Vif imaging: 3; Wnt bcat act: 43*; PvdQ acylase: -21

What do the screens show for `CCOc1ccc2nc(NC(=O)CCn3cccc3)sc2c1`?
esBAF inh: 20; N-glyco inh: -4; Vif imaging: 10; Wnt bcat act: -2; PvdQ acylase: -11

How did Cc1cc(C(=O)CSc2ncccn2)c(C)n1-c1cccc(F)c1 do in these assays?
MITF TRPM1 HTS: 34; N-glyco inh: -8; Vif imaging: -1; Wnt bcat act: 82*; PvdQ acylase: -9

What do the screens show for `CCOC(=O)Nc1nnc(-c2ccccc2OC)s1`?
esBAF inh: 11; MITF TRPM1 HTS: 15; N-glyco inh: 2; Vif imaging: 6; PvdQ acylase: -10

How did Cn1cc(Cl)c(C(=O)OCC(=O)Nc2nc(-c3ccc(Br)cc3)cs2)n1 do in these assays?
esBAF inh: 61*; MITF TRPM1 HTS: 75; N-glyco inh: -1; Vif imaging: 4; Wnt bcat act: 26; PvdQ acylase: 2

Results for S=C(Nc1ccc(Cl)cc1Cl)NC1CCCCC1 ?
esBAF inh: 84*; MITF TRPM1 HTS: 107*; N-glyco inh: -1; Vif imaging: 7; PvdQ acylase: -6

What do the screens show for `Cc1cccc(C(=O)N2CCCC(c3nc(-c4ccc(C)o4)no3)C2)c1` (stereo not drawn)?
esBAF inh: 51*; MITF TRPM1 HTS: 55; N-glyco inh: -2; Vif imaging: -4; Wnt bcat act: 12; PvdQ acylase: -4

How did Cc1ccc2c(C)c(C(=O)Nc3cccnc3)oc2c1 do in these assays?
esBAF inh: 27; MITF TRPM1 HTS: 46; N-glyco inh: 5; Vif imaging: -11; PvdQ acylase: 8

Results for C#CCSc1nnc(-c2ccc(O)cc2)o1 ?
esBAF inh: 69*; MITF TRPM1 HTS: inconclusive; N-glyco inh: 2; Vif imaging: 8; Wnt bcat act: 46*; PvdQ acylase: -8

How did O=C(NCCc1ccccc1)c1cccc(Br)c1 do in these assays?
esBAF inh: 53*; N-glyco inh: -4; Vif imaging: -1; Wnt bcat act: 15; PvdQ acylase: 12

How did O=c1c2ccccc2sc2ccc(NCCCN3CCOCC3)cc12 do in these assays?
esBAF inh: 10; MITF TRPM1 HTS: 72; N-glyco inh: 4; Vif imaging: 15; Wnt bcat act: 27; PvdQ acylase: -12

What do the screens show for `CSc1ccc(/C=N/N2CCN(C)CC2)cc1`?
esBAF inh: 10; MITF TRPM1 HTS: 49; N-glyco inh: -3; Vif imaging: -11; Wnt bcat act: 32*; PvdQ acylase: 7

Results for O=C(/C=C/c1cccs1)c1ccc(NC(=O)c2cccc(Br)c2)cc1 ?
esBAF inh: 6; MITF TRPM1 HTS: 33; N-glyco inh: -2; Vif imaging: -4; Wnt bcat act: -1; PvdQ acylase: 9

Results for C[C@@H]1CN([C@@H](C)CO)C(=O)c2cc(NC(=O)c3ccncc3)ccc2O[C@@H]1CN(C)C(=O)Nc1ccc(F)cc1 ?
esBAF inh: 3

How did Cn1nc(C(F)(F)F)c(/C=N/OC(=O)c2ccccc2Cl)c1SCc1ccccc1Cl do in these assays?
esBAF inh: -76; N-glyco inh: 58*; Vif imaging: 5; PvdQ acylase: -10

How did Cn1c(C(=O)N2CCc3ccccc3C2)cc2oc3ccccc3c21 do in these assays?
esBAF inh: 55*; MITF TRPM1 HTS: 61; N-glyco inh: 3; Vif imaging: 4; Wnt bcat act: 3; PvdQ acylase: -1

What do the screens show for `N=c1c2c3c(sc2nc2n1CCCCC2)CCCCC3`?
esBAF inh: 48*; MITF TRPM1 HTS: 70; N-glyco inh: -1; Vif imaging: 5; PvdQ acylase: -14

Results for CC(C)=NNc1ncnc2nc[nH]c12 ?
N-glyco inh: 1; Vif imaging: 12; Wnt bcat act: -4; PvdQ acylase: -2

What do the screens show for `Cc1ccc(NC(=O)Nc2cccs2)nc1`?
MITF TRPM1 HTS: 55; N-glyco inh: 2; Vif imaging: -12; Wnt bcat act: 22; PvdQ acylase: -4

What do the screens show for `CN(C)CCCNC(=O)C[C@@H]1CC[C@@H]2[C@H](COC[C@@H](O)CN2S(=O)(=O)c2ccc(Cl)cc2)O1`?
esBAF inh: -2

Results for CCOc1ccc(NC(=O)/C(C#N)=C\c2ccc(N3CCCC3)c(C)c2)cc1 ?
MITF TRPM1 HTS: -27; N-glyco inh: -6; Vif imaging: 54*; Wnt bcat act: -3; PvdQ acylase: -6
